Reference: PubChem BioAssay (NCATS)
Results filed as inconclusive are left out. The source made the active and inactive calls. Calls follow the shape of the dose curve; as a rule, active = well fitted cell-killing curve with a large enough effect; inconclusive = small, poorly fitted or top-dose-only effect; inactive = flat fitted curve, though single readings scatter. Peptide text beside a SMILES is read from it.

Assay: Cell Viability - Renal Proximal Tubule (AID 545); also: nearly all actives have a fitted effect of over 40% in size;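 as to activity change, negative = cytotoxicity: 0% = DMSO only and -100% = 100 µM tamoxifen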
Details: renal proximal tubule cells viability, primary cells of rat origin; series mostly up to 91.7 µM; activity change, negative = cytotoxicity: at the top concentration
Source text: NIH Chemical Genomics Center [NCGC]
NIH Molecular Libraries Screening Centers Network [MLSCN]
National Institutes of Environmental Health Sciences [NIEHS]
National Toxicology Program [NTP]
We have developed a 1536-well cell-based assay for quantitative high throughput screening (qHTS) against a number of cell lines to determine in vitro cytotoxicity of small molecules. This particular assay uses the renal proximal tubule cells which are derived from normal kidney cells freshly isolated from rat.
NCGC Assay Protocol Summary:
The CellTiter-Glo luminescent cell viability assay (Promega) is a homogeneous method to measure the number of viable cells in culture. The end point readout of this assay is based on quantitation of intracellular ATP, an indicator of metabolic activity, using the luciferase reaction. Luciferase catalyzes the oxidation of beetle Luciferin to oxyluciferin and light in the presence of ATP. The luminescent signal is proportional to amount of ATP present.
Using the CellTiter-Glo luminescent cell viability assay, the amount of cellular ATP was measured in the renal proximal tubule cells with complete culture medium following compound treatment for 40 hours. The assay was performed in opaque white Kalypsys 1536-well plates. In the screen, tamoxifen and doxorubicin were used as positive controls. Library compounds were measured for their ability to cause acute toxicity in the cell line, as reflected by a decrease in intracellular ATP levels, in a concentration-dependent manner. […] AC50 values were determined from concentration-response data modeled with the standard Hill equation.
qHTS protocol for CellTiter Glo renal proximal tubule cell assay
[Step] [Parameter] [Value] [Description]
1. Reagent; 5 uL; 1000 renal proximal tubule cells/well
2. Time; 5 hr; 37 °C incubation
4. Controls; 23 nL; Tamoxifen 0.34 uM to 100 uM & Doxorubicin 0.02 nM to 100 uM
5. Time; 40 hr; 37 °C incubation
6. Reagent; 5 uL; CellTiter Glo reagent
7. Time; 20 min; Room Temperature
8. Detection; Luminescence; Viewlux plate reader
Keywords: cell viability, cytotoxicity, renal proximal tubule cells, luminescence, NTPHTS, NTPHTS_NCGC, NIEHS, EPA, DSSTox, MLSMR, MLSCN, NIH Roadmap, qHTS, NCGC
Potency is read from the fitted curve at half-maximal effect.

| SMILES | activity change, negative = cytotoxicity | Potency |
| --- | --- | --- |
| CCCc1cc(=O)[nH]c(=S)[nH]1 | -1.05% (inactive) |  |
| CC(=O)Nc1ccc(O)cc1 | -13.7% (inactive) |  |
| CCc1nc(N)nc(N)c1-c1ccc(Cl)cc1 | -18.8% (inactive) |  |
| Cc1cc(O)c2c(c1)C(=O)c1cc(O)cc(O)c1C2=O | -3.29% (inactive) |  |
| c1ccc2[nH]c(-c3cscn3)nc2c1 | -25.7% (inactive) |  |
| CS(=O)(=O)OCCCCOS(C)(=O)=O |  | inactive |
| Cc1ccc(C)c(OCCCC(C)(C)C(=O)O)c1 | -7.53% (inactive) |  |
| CCCCC(CC)COC(=O)C(C#N)=C(c1ccccc1)c1ccccc1 (stereo not drawn) | -27.6% (inactive) |  |
| COc1c2occc2cc2ccc(=O)oc12 | -23.8% (inactive) |  |
| CN(C)c1ccc2nc3ccc(=[N+](C)C)cc-3sc2c1 |  | 31.6 µM (active) |
| Nc1ccc(S(N)(=O)=O)cc1 | -10.1% (inactive) |  |
| COC(=O)[C@H](Cc1ccccc1)NC(=O)[C@@H](N)CC(=O)O (H-Asp-Phe-OMe) | 8.52% (inactive) |  |
| NS(=O)(=O)c1cc(C(=O)O)c(NCc2ccco2)cc1Cl | -3.5% (inactive) |  |
